# Measured values reported in PubChem BioAssay (NCI).
# This is part of a sample that, as a whole, favours compounds with a hit. Of some 83,000 tested, about 20% had one in any assay.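 Testing used 96-well plates and a 48-hour single-concentration exposure. Example: -40 means 40% of the starting cells died.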 Unmarked numbers belong to inactive results. Calls of active or inactive are those of the source.
# System: CCRF-CEM leukemia
# Experiment: NCI-60 one-dose screen, 48 h (100 = growth as untreated, 0 = no growth, -100 = all killed)
# Conditions: 10 µM unless noted
# Experimental: Growth inhibition of the CCRF-CEM human tumor cell line is measured as a screen for anti-cancer activity. Cells are grown in 96 well plates and exposed to the test compound for 48 hours. Compounds are tested at a single concentration, which is 10^-5 M for most compounds. The reported endpoint is percent growth (GI% or GIPRCNT), where numbers from 0 - 100% represent growth inhibition, and numbers from -100% - 0 represent cell death. For example, a value of 40 represents 60% growth inhibition. A value of 0 means no net growth occurred over the course of the experiment. A value of -40 indicates 40% of cells at the beginning of the experiment died by the end of the experiment. A value of -100 means all cells are dead at the end of the experiment.
# NCI-60 Human Tumor Cell Lines Screen was performed using the standard one-dose NCI protocol, which is described in more detail at https://dtp.cancer.gov/discovery_development/nci-60/default.htm.
# Compounds with GIPRCNT values below 10 were considered active. Activity score was based on GIPRCNT using the following formula: […]
# Score is 0 for GIPRCNT values of 100 or above, 50 for GIPRCNT values of 0, and 100 for GIPRCNT values of -100.
row,SMILES,growth
1,CN(C)CCOc1nc2c3ccncc3cc(-c3cccc(Cl)c3)c2c2cnccc12,3.4% (active)
2,Cc1ccc(NC(=O)c2nc(S(C)=O)oc2-c2ccc(F)cc2)cc1Nc1nccc(-c2cccnc2)n1 (stereo not given),2.57% (active)
3,C=CCn1c(C)nc2cc(Nc3nc(N4CCCC4)nc4nc[nH]c34)ccc21,83.9%
4,C=CCN(CCOC(=O)c1ccc([N+](=O)[O-])cc1)CCOC(=O)c1ccc([N+](=O)[O-])cc1,94.3%
5,CCCCCc1c(C)[nH]c(/C=C2\N=C(c3ccc[nH]3)C=C2CC)c1C,-58.3% (active)
6,C/C(=N\NC(=S)N1CCCCC1)c1ccccn1,8.62% (active)
7,N#Cc1c(NN)n(C2OC(CO)C(O)C2O)c2ncnc(N)c12 (stereo not given),-22.3% (active)
8,Cc1ccc(-c2nc3ccccc3c(=O)n2/N=C/c2cccc3ccccc23)cc1,55.2%
9,O=C1OCC2=C1C(c1ccc(Cl)c(Cl)c1)c1cc3c(cc1N2CCO)CCC3 (stereo not given),10.6%
10,COc1cccc2nc(Nc3cccc(NC(=O)c4cc(N5CCOCC5)cc(C(F)(F)F)c4)c3)ccc12,48.9%
11,Cc1nc2ccc(Nc3nc(Cl)nc(N4CCOCC4)n3)cc2n1Cc1ccccc1,45.7%
12,O=C(Oc1c(Cl)c(Cl)c(Cl)c(Cl)c1Cl)C1CCCN1C(=O)OCc1ccccc1 (stereo not given),10.8%
13,COCCCNCC(=O)Nc1c(C)cccc1C,98.6%
14,CCOc1cccc(/C=N/NC(=O)Cc2ccc(Nc3ccnc(C(F)(F)F)c3)cc2)c1O,-21.7% (active)
15,CC(=O)N1N=C(c2ccc(C)cc2)CC1c1cn(-c2ccccc2)nc1-c1cccc(Nc2ccnc3cc(Cl)ccc23)c1 (stereo not given),-19.7% (active)
16,CN(C)CCOc1nc2c3cccnc3cc(-c3cccc(Cl)c3)c2c2ncccc12,6.83% (active)
17,COc1ccc2c(c1)N(CCO)C1=C(C(=O)OC1)C2c1cccc(Br)c1 (stereo not given),11.7%
18,O=C(/C=C/c1cccc([N+](=O)[O-])c1)c1ccc(Nc2nc(N3CCCCC3)nc(N3CCCCC3)n2)cc1,104%
19,CC(=O)c1cc(C(=O)c2ccc3c(c2)Sc2ccccc2N3)c2c(C)cccn12,16.3%
20,COc1cc(Nc2ccnc3ccc(Br)cc23)cc(OC)c1OC,32.8%

row,SMILES,growth
1,CCOC(=O)c1ccc(NC(=O)NC2=NCCS2)cc1,7.22% (active)
2,C=C(C)c1ccc(/C=N/NC(N)=S)cc1,64%
3,c1ccc(-c2[nH]c3ccccc3c2-c2ccccc2)cc1,47.6%
4,CSCCC1NC(=O)C(C(C)=Nc2ccccc2)=C1O (stereo not given),106%
5,Clc1ccc(Nc2ncnc3c2sc2ncccc23)c(Cl)c1,16.6%
6,Cc1ccc(-c2cnc3sc4ccc(Cl)cc4n23)cc1,106%
7,CC(=O)c1nn(-c2ccccc2)/c(=N\N=C\c2coc3ccc(F)cc3c2=O)s1,97.2%
8,COc1c(B(O)O)cccc1-c1nc2ccc3[nH]ncc3c2c2c1CCCC2,6.99% (active)
9,Cc1ccc(S(=O)(=O)NC(CCC(=O)Nc2ccc(Cl)cc2)C(=O)Nc2ccc(Cl)cc2)cc1 (stereo not given),4.45% (active)
10,CC1=NC(c2ccc(Cl)cc2)C2=C(N1)/C(=C/c1ccc(Cl)cc1)CCC2 (stereo not given),78.8%
11,COc1cccc(Cn2c(-c3nonc3NC(C)=O)nc3ccccc32)c1,41%
12,Nc1cc2nc3ccccc3oc-2cc1=O,94%
13,CC1(C)CC[C@]2(C(=O)N3CCNCC3)CC[C@]3(C)C(=CC[C@@H]4[C@@]5(C)CCC(=O)C(C)(C)[C@@H]5CC[C@]43C)[C@@H]2C1,106%
14,COc1ccc(C(=O)C(C#N)c2cc(OC)c(OC)c(OC)c2)cc1 (stereo not given),102%
15,COC1CC(N)C2OC(c3ccccc3)OCC2O1 (stereo not given),93.3%
16,COc1cc(C2=NOC(c3cc(OC)c(OC)c(OC)c3)C2)ccc1OCCCCOc1cc2c(cc1OC)C(=O)N1CCC[C@H]1C=N2 (stereo not given in full),-37.5% (active)
17,O=[N+]([O-])c1cccc(N=C(Nc2cccc([N+](=O)[O-])c2)c2ccccc2)c1,65.3%
18,CCCCC(CCc1ccccn1)C(=O)c1ccccc1 (stereo not given),98.3%
19,COC1=CC(c2ccc[nH]2)=N/C1=C\c1[nH]c(C)c(C(=O)CCCCCCCCC(=O)O[C@H]2CC[C@H]3C4CCc5cc(O)ccc5C4CC[C@]23C)c1C (stereo not given in full),11.5%
20,NC(=O)Nc1ccc2ncnc(Nc3cccc(O)c3)c2c1,108%
